The sample as a whole holds a higher share of hits than the screen did.
Pf Dd2 inh – qHTS Primary assay for Inhibitors of Plasmodium falciparum Dd2 growth in vitro; Potency, µM (titrated, usually from 28.9 µM), hits mostly inhibitors; 120,000 compounds, 4.3% hits; P. falciparum Dd2 growth, SYBR Green, 72 h; active = well fitted inhibition curve with a large enough effect; note: nearly all actives have a fitted effect of over 65% in size
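Readout: SYBR Green fluorescence, 485 nm excitation, 535 nm emission, after ~16 h lysis at 37C. Before that, Dd2-infected red cells (2.5% hematocrit) grew 72 h with compound, 29 uM top final concentration.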
Large screens that a line does not name were inactive.

CCOc1ccccc1CN1CCn2c(nnc2[C@@H]2C[C@@H](O)CN2Cc2cccnc2)C1	none
CC1=C[C@@H](CN2CCC(O)CC2)[C@H](C(C)C)C[C@H]1Cc1nnc(-c2ccc(N(C)C)cc2)o1	Pf Dd2 inh 3.5µM
CN1c2cc(C(=O)NCCc3ccccc3)ccc2C(=O)N2CCCC21 (stereo not given)	none
CC(=O)Nc1cccc(-c2cc(C(=O)NCc3c(C)cc(C)[nH]c3=O)c3c(c2)N(C(C)C)CCO3)c1	Pf Dd2 inh 1.78µM
CC(C)(C)c1nc(C(=O)NCc2ccc(F)cc2)n2ccccc12	none
COc1ccc(-c2cc(N3CCCC(NC(=O)c4ccc(N(C)C)cc4)C3)n[nH]2)cc1 (stereo not given)	none
CC1(C)[C@H]2CC[C@@H](CNC(=O)c3cccnc3)[C@@H]1C2	none
Cc1cnc(CCNC(=O)Nc2ccc3c(c2)OCCO3)n1C1CCC1	Pf Dd2 inh 5µM
COc1ccccc1N1CCN(C(=O)C[C@@H]2CCNC[C@@H]2Cc2cc(-c3ccc(F)cc3)on2)CC1	Pf Dd2 inh 11µM
CN(C)c1cc(N2CCCC(NC(=O)Cc3ccc(F)cc3)C2)ncn1 (stereo not given)	none
Cc1ccccc1C(=O)Nc1cccc(NC(=O)c2ccc(C(C)(C)C)cc2)c1	Pf Dd2 inh 13µM
CN1C[C@@H](NC(=O)NC2CCCCC2)C[C@H]1c1nc(-c2cnccn2)no1	none
CCN1c2cc(C(=O)Nc3ccc(OC)c(OC)c3)ccc2C(=O)N2CCCC21 (stereo not given)	none
CCOC(=O)N1CCc2c(sc3c2c(=O)n(-c2ccc(Cl)cc2)c(=O)n3Cc2cccc(C)c2)C1	none
COc1cc2c(cc1OC)C(CNC(=O)C1CC1)N(C(=O)NC(C)C)CC2 (stereo not given)	none
COc1ccc(CN2CCN3C(=O)N(C4CCOCC4)C[C@H]3C2)cc1	none
Cc1ccccc1CCC1CCCN(S(C)(=O)=O)C1 (stereo not given)	none
CNC(=O)N1CCC(C2CCN(C(=O)Cc3cccs3)C2)CC1 (stereo not given)	none
O=C(c1cccnn1)N1C[C@H]2CN(C3CCOCC3)C[C@@]2(C(=O)O)C1	none
Cc1ccc(-n2nc(C)c([C@@H]3C=C[C@@H](NC(=O)CC(C)(C)CC(=O)O)C3)c2C)cc1Cl	none
CN(CC1CCOC1)S(=O)(=O)c1ccc(F)cc1F (stereo not given)	none
N#Cc1ccc([S+](=O)([O-])N2CCC3(CC2)OCCN(CC2CC2)C3=O)cc1	none
Cc1ncsc1C(=O)N1CCc2c(n(Cc3cccnc3)n(CCc3ccccc3)c2=O)C1	none
CC(=O)N1CCc2c(sc3c2c(=O)n(CCc2ccccc2)c(=O)n3Cc2ccccc2C)C1	Pf Dd2 inh 7.94µM
Cc1ccc(C(=O)Nc2ccc3c(N4CCOCC4)ncnc3c2)cc1C	Pf Dd2 inh 11µM
COc1ccc(-c2noc(CC3CCN(C(=O)c4ccc5c(c4)OCO5)CC3)n2)cc1	Pf Dd2 inh 11µM
Cc1ccc(OCc2nc(C3CCCCN3C(=O)c3cc(F)ccc3F)no2)cc1 (stereo not given)	none
CCc1ccc(NC(=O)Cn2nc3n(c2=O)CCCCC3)cc1	none
CS(=O)(=O)N1C[C@@H](C(=O)Nc2ccc(N3CCOCC3)cc2)[C@H](c2ccncc2)C1	none
COc1ccc(C(=O)N2CCCn3ccnc3C2c2cnn(C)c2)cn1 (stereo not given)	none
CCOc1ccc(C(=O)N2CCCC(n3cc(-c4nc(C5CC5)no4)nn3)C2)cc1 (stereo not given)	none
CN1CCN(CCCNC(=O)c2c(OCC3CC3)cc(=O)n3c2CCCCC3)CC1	none
CCn1c(=O)c2cc(C(=O)Nc3cc(OC)c(OC)c(OC)c3)sc2c2ccccc21	none
Cc1occc1-c1nc2ncccc2[nH]1	none
COc1ccc(Nc2c3c(nc4ccc(NC(=O)c5ccc(F)cc5)cc24)CCCC3)cc1OC	Pf Dd2 inh 3.98µM
Cc1ccc(CNc2nc3ccccc3c3nc(-c4cccc(C)c4)nn23)cc1	none
CCNc1ncc(C(=O)N[C@H](c2cnn(C)c2)C2CC(O)C2)cn1 (stereo not given in full)	none
COCC(=O)N1CCn2c(nn(-c3ccc([N+](=O)[O-])cc3)c2=O)C1	none
CC(C)C(=O)N1CCC(Cc2nc(C3CCOCC3)no2)CC1	none
Cc1ccc(NC(=O)CC2CCOCC2)cc1F	none
CCOC(=O)c1c(C)oc2ncnc(Nc3cccc(C(F)(F)F)c3)c12	none
Fc1ccc(C2=CC(c3ccc(F)cc3)n3c(nc4ccccc43)N2)cc1 (stereo not given)	none
CCc1ccc(CNC(=O)CCc2conc2-c2cccc(C)c2)cc1	none
Cc1cc(=O)n(CC(=O)Nc2cccc(F)c2)c(-c2ccccc2)n1	none
CC(C)(C)c1ccc(C(=O)N2CCCC3(C2)NC(=O)N(Cc2ccccc2)C3=O)cc1 (stereo not given)	none
O=C(Nc1ccccc1F)N1CC2CCC(C1)N2Cc1cccc(Cl)c1	none
O=C(NC1CC(=O)N(Cc2ccc(F)cc2)C1)c1ccn[nH]1 (stereo not given)	none
O=C(NCCc1ccc(Cl)cc1)c1nc(-c2ccccc2)c2ccccn12	none
O=C(c1ccccc1Cl)N1CCC(c2nn(Cc3ccccc3)c(=O)[nH]2)CC1	none
CSc1ccc(NC(=O)N2CCc3nc4cc(-c5ccccc5)[nH]n4c(=O)c3C2)cc1	none
Cc1cc(NC(=O)c2cc(Cl)ccc2Cl)ccc1-c1cc2ccccc2oc1=O	Pf Dd2 inh 11µM
Cc1ccc(Cn2nnc(C(=O)Nc3ccc(F)c(F)c3)c2N)cc1	Pf Dd2 inh 0.89µM
COc1ccc(CNC(=O)C(=O)NCC(c2ccco2)S(=O)(=O)c2ccc(C)cc2)cc1 (stereo not given)	none
CCC(C)NC(=O)CC1Sc2ncccc2N(CC(C)C)C1=O (stereo not given)	none
Cc1cccc(NC(=O)CSc2nc3c([nH]c4ccccc43)c(=O)n2-c2ccc(F)cc2)c1C	Pf Dd2 inh 4.47µM
Cn1cc(C(=O)NCCc2noc(-c3ccncc3)n2)cn1	none
CCN1CCN(c2nc3c(s2)CN(C(=O)COC)CC3)CC1	none
CCC(c1cccs1)N1C(=O)[C@H]2CN(Cc3cccnc3)C[C@H]2C1=O (stereo not given in full)	none
CCCOCC(=O)N1CCCC(c2cc(N3CCOCC3)nc(C)n2)C1 (stereo not given)	none
Cc1ccc(C2Cn3nnc(-c4noc(COc5ccccc5)n4)c3CO2)cc1 (stereo not given)	none
Cc1noc(C)c1-c1cc2cc(C(C)C)oc2c(-c2c(C)noc2C)n1	none
Cc1cc(C)cc(NC(=O)CSc2nc3c([nH]c4ccccc43)c(=O)n2-c2ccc(F)cc2)c1	Pf Dd2 inh 10µM
COc1ccc(CN2CCC3(C2)C(=NC2CCCCC2)NC(=O)N3c2cccc(OC)c2)cc1 (stereo not given)	Pf Dd2 inh 2.8µM
CCN(CC)c1cc(CCC(=O)O)ccn1	none
O=C(N[C@H]1CCN2C(=O)c3cc(-c4ccsc4)ccc3NC(=O)[C@H]12)C1CCCC1	none
O=C(c1ccc(C(F)(F)F)cc1)N1CCC(n2c(=O)[nH]c3ccccc32)CC1	none
CC(C)c1ccc(NC(=O)Cn2c(=O)n(Cc3nc(-c4ccccc4)no3)c(=O)c3cc4c(cc32)OCO4)cc1	none

Source: PubChem
